According to PubChem BioAssay:
Active and inactive are the calls of the source.

Assays:
[1] = A549 cell viability effects, profiling panel, calcein-AM fluorescence, 48 h, basal (AID 1162); details: higher = more signal
[2] = adipocyte viability effects, profiling panel, cell-based, 3T3-L1 adipocytes, calcein-AM fluorescence, 48 h, basal (AID 1163); details: 3T3-L1 adipocytes viability, higher = more signal
[3] = HepG2 cell viability effects, profiling panel, calcein-AM fluorescence, 48 h, basal (AID 1164); details: higher = more signal
[4] = MM1S cell viability effects, profiling panel, calcein-AM fluorescence, 48 h, basal (AID 1165); details: higher = more signal;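 further: viability of MM1S multiple myeloma cells under basal unstimulated conditions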
[5] = basal RPMI8226 viability, no added stimulus, profiling panel, cell-based, calcein-AM fluorescence, 48 h, PK04 Diversity Set (AID 1166); details: RPMI8226 myeloma viability, higher = more signal;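 further: cells grown under basal conditions without added stimulus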
[6] = basal HepG2 mitochondrial membrane potential changes, profiling panel, cell-based, JC-1 fluorescence, 24 h, 100 nL compound (AID 1167); details: higher = more signal
[7] = basal 3T3-L1 adipocyte mitochondrial potential changes, profiling panel, cell-based, JC-1 fluorescence, 3T3-L1 adipocytes, 24 h, 100 nL compound (AID 1168); details: JC-1 mitochondrial fluorescence, higher = more signal, called active from +8 up or from −8 down
[8] = basal RPMI8226 mitochondrial membrane potential changes, profiling panel, cell-based, JC-1 fluorescence, 24 h, 100 nL compound (AID 1169); details: RPMI8226 myeloma, JC-1 mitochondrial potential fluorescence, higher = more signal
[9] = basal MM1S mitochondrial membrane potential changes, profiling panel, cell-based, JC-1 fluorescence, 24 h, 100 nL compound (AID 1170); details: higher = more signal
[10] = A549 lung cancer cell viability effects, profiling panel, resazurin fluorescence, 24 h, PK04 Diversity Set (AID 1171); details: higher = more signal, called active from +8 up or from −8 down
Further: test concentration not given here.

Work on `COCCCNC(=O)[C@@]1(CCC(=O)OC(C)(C)C)N=C(c2ccc(OCCCO)cc2)O[C@H]1c1ccccc1` yielded a z-score [1] of 0.899, a z-score [2] of -0.0512 and a z-score [3] of 0.317. For the same molecule, the z-score [4] was 0.32, the z-score [5] was 0.678 and the z-score [6] was 0.842. The z-score [7] was 2.11 (inactive), the z-score [8] was 0.721 and the z-score [9] was -1.08. For the same molecule, the z-score [10] was -0.376 (inactive).
In the case of `Cc1cccc([C@H]2C[C@H]3C(Br)=C[C@@]2(CO)C(=O)[C@]32CO2)c1`, the z-score [1] was -0.602, the z-score [2] was 0.0875 and the z-score [3] was -0.729. For the same molecule, the z-score [4] was -2.43, the z-score [5] was -0.551 and the z-score [6] was -2.11. The z-score [7] was -0.0495 (inactive), the z-score [8] was -0.0551 and the z-score [9] was -0.876. For the same molecule, the z-score [10] was 0.393 (inactive).
Molecule `CC(C)C[C@H]1NC(=O)CNC(=O)[C@@]23C(=O)N[C@@H](Cc4ccccc4)C2[C@H](C)[C@@]2(C)O[C@H]2C3/C=C/C/C=C\CNC1=O` (stereo not given in full) has a z-score [1] of -0.518, a z-score [2] of 0.535 and a z-score [3] of -0.899. The z-score [4] was -0.101, the z-score [5] was -0.0815 and the z-score [6] was -0.561. The z-score [7] was 0.451 (inactive), the z-score [8] was -0.469 and the z-score [9] was -0.112. For the same molecule, the z-score [10] was 0.478 (inactive).
For `COc1ccc([Si](C)(C)[C@H]2[C@H](CC(=O)N(CCO)Cc3ccccc3)O[C@@]3(C(=O)N(c4ccccc4)c4ccccc43)[C@@H]2C)cc1`, the z-score [1] was -3.41, the z-score [2] was -1.38 and the z-score [3] was -4.61. For the same molecule, the z-score [4] was -2.69, the z-score [5] was -4.38 and the z-score [6] was -2.35. The z-score [7] was 0.938 (inactive), the z-score [8] was -1.11 and the z-score [9] was -2.27. The z-score [10] was -3.43 (inactive).
`C=C(CCCC)C(=O)CC[C@H](OC(=O)c1ccccc1-c1ccccc1C(=O)O)c1cccc(OCCO)c1` showed a z-score [1] of -0.186, a z-score [2] of 0.415 and a z-score [3] of -0.73. It also gave a z-score [4] of -3.37, a z-score [5] of -2.88 and a z-score [6] of -0.789. The z-score [7] was 0.379 (inactive), the z-score [8] was -0.451 and the z-score [9] was -0.507. The z-score [10] was -0.611 (inactive).
`[N-]=[N+]=NCc1ccccc1[C@H]1OC(c2ccc(OCCCO)cc2)=N[C@@]1(CCS(=O)(=O)c1ccccc1)C(=O)O` showed a z-score [1] of 0.0952, a z-score [2] of 0.0313 and a z-score [3] of 0.35. For the same molecule, the z-score [4] was 0.263, the z-score [5] was -0.829 and the z-score [6] was -1.24. For the same molecule, the z-score [7] was -1.02 (inactive), the z-score [8] was -0.278 and the z-score [9] was -0.479. The z-score [10] was 0.355 (inactive).
`COC(=O)C(CC#Cc1ccc2c(c1)[C@]1(C(=O)N2)[C@H](C(=O)N2CCN(c3ncccn3)CC2)[C@H]2C(=O)O[C@H](c3ccccc3)[C@H](c3ccccc3)N2[C@@H]1c1ccc(O)cc1)C(=O)OC` gave a z-score [1] of 0.489, a z-score [2] of -0.569 and a z-score [3] of 1.24. For the same molecule, the z-score [4] was 0.142, the z-score [5] was -2.03 and the z-score [6] was -0.921. For the same molecule, the z-score [7] was 0.00989 (inactive), the z-score [8] was -1.09 and the z-score [9] was -0.205. For the same molecule, the z-score [10] was -0.423 (inactive).
`C=CCOC(=O)[C@@H]1[C@H]2C(=O)O[C@H](c3ccccc3)[C@H](c3ccccc3)N2[C@H](c2ccc(OCCOC(=O)[C@H]3C[C@H]4C(=O)N[C@@H](CCCCN(C)C)C(=O)N4[C@H]3c3cccc(OCCO)c3)cc2)[C@@]12C(=O)Nc1ccccc12` showed a z-score [1] of -0.555, a z-score [2] of -0.453 and a z-score [3] of -0.113. For the same molecule, the z-score [4] was 0.293, the z-score [5] was -2.17 and the z-score [6] was -1.29. For the same molecule, the z-score [7] was -0.5 (inactive), the z-score [8] was -0.928 and the z-score [9] was -0.689. For the same molecule, the z-score [10] was 0.64 (inactive).
`C=C[C@@H](CO)NS(=O)(=O)c1ccc(Br)cc1` gave a z-score [1] of 2.03, a z-score [2] of 0.935 and a z-score [3] of 2.23. It also gave a z-score [4] of 0.855, a z-score [5] of 1.05 and a z-score [6] of 0.631. For the same molecule, the z-score [7] was 0.369 (inactive), the z-score [8] was 0.133 and the z-score [9] was 0.993. The z-score [10] was 2.35 (inactive).
In the case of `COC(=O)[C@@]1(Cc2ccc(OC)cc2)[C@H]2c3cc(C(=O)N(C)C)n(Cc4c(CO)[nH]cc(C)c4=O)c3C[C@H]2CN1C(=O)c1ccccc1`, the z-score [1] was -1.38, the z-score [2] was -0.621 and the z-score [3] was -0.177. It also gave a z-score [4] of -0.314, a z-score [5] of -0.411 and a z-score [6] of -0.67. For the same molecule, the z-score [7] was -1.33 (inactive), the z-score [8] was -0.0347 and the z-score [9] was -1.24. For the same molecule, the z-score [10] was 0.252 (inactive).
`CCOC(=O)C[C@H]1[C@H](OC(=O)c2cc3ccccc3oc2=O)[C@@H](NC(=O)c2ccc(-c3ccccc3)cc2)c2cc(OCCCO)ccc2N1C(=O)Cc1ccc(OC)cc1` gave a z-score [1] of -0.382, a z-score [2] of 1 and a z-score [3] of 0.0719. For the same molecule, the z-score [4] was 0.17, the z-score [5] was -0.84 and the z-score [6] was -0.0623. For the same molecule, the z-score [7] was -1.08 (inactive), the z-score [8] was -0.97 and the z-score [9] was -0.0508. The z-score [10] was 0.0573 (inactive).
Work on `O=C1OCCC/C=C\[C@H]2OC34C=CCN(Cc5ccccc5)C(=O)[C@H]3N(CCO)C(=O)[C@@H]4C12` (stereo not given in full) yielded a z-score [1] of 0.457, a z-score [2] of -0.728 and a z-score [3] of 1.21. For the same molecule, the z-score [4] was 1.64, the z-score [5] was 0.998 and the z-score [6] was 1.03. The z-score [7] was 0.857 (inactive), the z-score [8] was -0.0351 and the z-score [9] was -0.27. For the same molecule, the z-score [10] was 0.263 (inactive).
Work on `COC(=O)c1c2oc(c1C(=O)OC)C(=O)N[C@H](Cc1ccccc1)Cn1cc(nn1)C1(CCCCC1)NC(=O)N[C@H](CO)CC2` yielded a z-score [1] of 0.78, a z-score [2] of 0.705 and a z-score [3] of 0.286. For the same molecule, the z-score [4] was 0.977, the z-score [5] was 0.943 and the z-score [6] was 0.381. For the same molecule, the z-score [7] was 0.621 (inactive), the z-score [8] was -0.662 and the z-score [9] was -1.2. For the same molecule, the z-score [10] was -0.547 (inactive).
In the case of `[N-]=[N+]=NCc1ccccc1C[C@]1(C(=O)N2CCCCC2)COC(c2ccc(OCCCO)cc2)=N1`, the z-score [1] was 0.139, the z-score [2] was -0.288 and the z-score [3] was -0.689. It also gave a z-score [4] of -3.54, a z-score [5] of -4.52 and a z-score [6] of -0.792. For the same molecule, the z-score [7] was 0.607 (inactive), the z-score [8] was -1.22 and the z-score [9] was -1.98. For the same molecule, the z-score [10] was 0.898 (inactive).
`CC(CO)N1C(=O)[C@@H]2[C@H]3C(=O)OCC=C[C@H]3OC23C=CCN(c2ccc4ccccc4c2)C(=O)[C@@H]13` (stereo not given in full) showed a z-score [1] of 0.0456, a z-score [2] of 0.0291 and a z-score [3] of -0.432. For the same molecule, the z-score [4] was -0.496, the z-score [5] was -0.149 and the z-score [6] was -0.626. The z-score [7] was -0.654 (inactive), the z-score [8] was 0.109 and the z-score [9] was 0.563. For the same molecule, the z-score [10] was 0.873 (inactive).
`CCCC1(C(=O)OC)C=C2C(=C(C(C)C)C(=O)C2C)CN1` (stereo not given) showed a z-score [1] of -1.47, a z-score [2] of 0.273 and a z-score [3] of -0.0319. It also gave a z-score [4] of 0.313, a z-score [5] of -0.316 and a z-score [6] of -1.45. The z-score [7] was -1.43 (inactive), the z-score [8] was -0.613 and the z-score [9] was -0.458. The z-score [10] was -0.898 (inactive).
